Where “and” joins values, the source holds several entries; their conditions need not be identical. Equal entries are not always repeated. Records with an inconclusive call do not appear. Calls of active or inactive are those of the source. Calls follow the shape of the dose curve; as a rule, active = well fitted curve in the direction sought with a large enough effect; inconclusive = small, poorly fitted or top-dose-only effect, or another doubt; inactive = no such curve, though single readings can be large; an effect the other way counts as inactive or inconclusive.
Tests used:
[1] = qHTS of pediatric cancer cell lines to identify multiple opportunities for drug repurposing: Primary screen for BT-37 cells (AID 1347094); also: potency is read from the fitted curve at half-maximal effect
In short: (§1)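 Phenotypic viability qHTS, 48 h compound exposure, CellTiter-Glo luminescence read-out; multi-concentration dosing so that potency and efficacy derive directly from the primary screen's curves.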

[2] = qHTS of pediatric cancer cell lines to identify multiple opportunities for drug repurposing: Primary screen for NB-EBc1 cells (AID 1347095); also: potency is read from the fitted curve at half-maximal effect
In short: as §1

[3] = qHTS of pediatric cancer cell lines to identify multiple opportunities for drug repurposing: Primary screen for U-2 OS cells (AID 1347096); also: nearly all actives have a fitted effect of over 50% in size; also: potency is read from the fitted curve at half-maximal effect
In short: (§2)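 Viability after 48 h compound treatment at 37C, 500-1,000 cells/well, read as ATP luminescence with CellTiter-Glo. Primary screens used 11-point (MIPE, 0.78 nM-46 µM) or 8-point (NPC, 0.59 nM-46 µM) final concentrations; follow-up screens used 11-point dilutions.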

[4] = qHTS of pediatric cancer cell lines to identify multiple opportunities for drug repurposing: Primary screen for Saos-2 cells (AID 1347097); also: nearly all actives have a fitted effect of over 40% in size; also: potency is read from the fitted curve at half-maximal effect
In short: as §1

[5] = qHTS of pediatric cancer cell lines to identify multiple opportunities for drug repurposing: Primary screen for NB1643 cells (AID 1347099); also: nearly all actives have a fitted effect of over 50% in size; also: potency is read from the fitted curve at half-maximal effect
In short: as §1

[6] = qHTS of pediatric cancer cell lines to identify multiple opportunities for drug repurposing: Primary screen for LAN-5 cells (AID 1347100); also: potency is read from the fitted curve at half-maximal effect
In short: as §2

[7] = qHTS of pediatric cancer cell lines to identify multiple opportunities for drug repurposing: Primary screen for BT-12 cells (AID 1347101); also: nearly all actives have a fitted effect of over 25% in size; also: potency is read from the fitted curve at half-maximal effect
In short: (§3)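 Cells (500-1,000/well) rested 5 h, then received compounds for 48 h; metabolically active cells were measured by CellTiter-Glo luminescence. Final concentrations spanned up to 46 µM (MIPE, 11-point) or 0.59 nM-46 µM (NPC, 8-point) in primary screens, 11-point in follow-ups.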

[8] = qHTS of pediatric cancer cell lines to identify multiple opportunities for drug repurposing: Primary screen for Rh18 cells (AID 1347102); also: nearly all actives have a fitted effect of over 65% in size
In short: as §2

[9] = qHTS of pediatric cancer cell lines to identify multiple opportunities for drug repurposing: Primary screen for OHS-50 cells (AID 1347103); also: nearly all actives have a fitted effect of over 40% in size; also: potency is read from the fitted curve at half-maximal effect
In short: as §3

[10] = qHTS of pediatric cancer cell lines to identify multiple opportunities for drug repurposing: Primary screen for RD cells (AID 1347104); also: nearly all actives have a fitted effect of over 55% in size; also: potency is read from the fitted curve at half-maximal effect
In short: as §1

[11] = qHTS of pediatric cancer cell lines to identify multiple opportunities for drug repurposing: Primary screen for MG 63 (6-TG R) cells (AID 1347105); also: nearly all actives have a fitted effect of over 50% in size; also: potency is read from the fitted curve at half-maximal effect
In short: as §1

[12] = qHTS of pediatric cancer cell lines to identify multiple opportunities for drug repurposing: Primary screen for control Hh wild type fibroblast cells (AID 1347106);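 also: series mostly up to about 46 µM; a drop in luminescence marks cytotoxicity and a rise apparent proliferation; nearly all actives have a fitted effect of over 55% in size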
In short: as §2

[13] = qHTS of pediatric cancer cell lines to identify multiple opportunities for drug repurposing: Primary screen for Rh30 cells (AID 1347107); also: series mostly up to about 46 µM; nearly all actives have a fitted effect of over 75% in size
In short: as §2

[14] = qHTS of pediatric cancer cell lines to identify multiple opportunities for drug repurposing: Primary screen for Rh41 cells (AID 1347108); also: nearly all actives have a fitted effect of over 70% in size; also: potency is read from the fitted curve at half-maximal effect
In short: as §1

[15] = qHTS of pediatric cancer cell lines to identify multiple opportunities for drug repurposing: Primary screen for SK-N-SH cells (AID 1347098);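 also: DMSO served as neutral control and bortezomib at 2.3 µM as positive control; nearly all actives have a fitted effect of over 65% in size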
In short: as §3

[16] = qHTS of pediatric cancer cell lines to identify multiple opportunities for drug repurposing: Confirmatory screen for NB1643 cells (AID 1347109); also: nearly all actives have a fitted effect of over 45% in size
In short: as §2

[17] = qHTS of pediatric cancer cell lines to identify multiple opportunities for drug repurposing: Confirmatory screen for A673 cells (AID 1347110); also: nearly all actives have a fitted effect of over 65% in size
In short: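 Forty-eight-hour viability assay. Follow-up compounds ran at 11-point dilutions; positive control bortezomib at 2.3 uM final, neutral control DMSO.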

[18] = qHTS of pediatric cancer cell lines to identify multiple opportunities for drug repurposing: Confirmatory screen for SK-N-MC cells (AID 1347111);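 also: cells exposed to compound for 48 h before the readout; nearly all actives have a fitted effect of over 70% in size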
In short: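 SK-N-MC cells at 500-1,000 cells/well in growth media were pre-incubated 5 h, then exposed to compounds at 11-point dilutions for 48 h at 37 degrees C, 5% CO2. Viability was read as CellTiter-Glo luminescence.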

[19] = qHTS of pediatric cancer cell lines to identify multiple opportunities for drug repurposing: Confirmatory screen for BT-12 cells (AID 1347112); also: nearly all actives have a fitted effect of over 55% in size
In short: as §2

[20] = qHTS of pediatric cancer cell lines to identify multiple opportunities for drug repurposing: Confirmatory screen for LAN-5 cells (AID 1347113); also: nearly all actives have a fitted effect of over 65% in size
In short: as §2

Measured: Potency

OCCOc1ccccc1
inactive: [1] | [2] | [3] | [4] | [5] | [6] | [7] | [8] | [9] | [10] | [11] | [12] | [13] | [14]

O=c1oc2ccccc2c(O)c1C(CC(O)c1ccc(-c2ccc(Br)cc2)cc1)c1ccccc1 (stereo not given)
inactive: [1] | [2] | [3] | [4] | [15] | [5] | [6] | [7] | [8] | [9] | [10] | [11] | [12] | [13] | [14]

CCCC(C)(COC(N)=O)COC(=O)NC(C)C (stereo not given)
inactive: [1] | [2] | [3] | [4] | [15] | [5] | [6] | [7] | [8] | [9] | [10] | [11] | [12] | [13] | [14]

CC(C)CC(N(C)C)C1(c2ccc(Cl)cc2)CCC1 (stereo not given)
inactive: [1] | [2] | [3] | [4] | [15] | [5] | [6] | [7] | [8] | [9] | [10] | [11] | [12] | [13] | [14]

Cc1cccc(C)c1NC(=O)CN1CCCC1=O
inactive: [1] | [2] | [3] | [4] | [15] | [5] | [6] | [7] | [9] | [10] | [11] | [12] | [13] | [14]

Fc1ccc(C(OCCN2CCN(CCCc3ccccc3)CC2)c2ccc(F)cc2)cc1
inactive: [12]
active: [1] 21.7 µM and 24.6 µM | [2] 23.7 µM | [3] 23.5 µM | [4] 14.8 µM and 15 µM | [5] 13.2 µM | [6] 16.6 µM and 8.41 µM | [7] 21.7 µM and 24.6 µM | [9] 10.9 µM and 15.5 µM | [10] 26.4 µM and 23.7 µM | [11] 21.1 µM | [14] 20.9 µM

C[C@]12CCC(=O)C(O)=C1CC[C@@H]1[C@@H]2CC[C@]2(C)C(=O)CC[C@@H]12
inactive: [1] | [2] | [3] | [4] | [15] | [5] | [6] | [7] | [9] | [10] | [11] | [12] | [13] | [14]

C#CCN(C)[C@H](C)Cc1ccccc1
inactive: [1] | [2] | [3] | [4] | [15] | [5] | [6] | [7] | [8] | [9] | [10] | [11] | [12] | [13] | [14]

COc1ccc(C(CN(C)C)C2(O)CCCCC2)cc1 (stereo not given)
inactive: [1] | [2] | [3] | [4] | [5] | [6] | [7] | [9] | [10] | [11] | [12] | [13] | [14]

CC(=O)[C@H]1CC[C@H]2[C@@H]3CC[C@H]4C[C@](C)(O)CC[C@]4(C)[C@H]3CC[C@]12C
inactive: [1] | [2] | [3] | [4] | [5] | [6] | [7] | [8] | [9] | [10] | [11] | [12] | [13] | [14]

NCCc1cc(O)c(O)cc1O
inactive: [1] | [2] | [3] | [4] | [5] | [6] | [7] | [10] | [11] | [12] | [13] | [14]

O=P1(NCCCl)OCCCN1CCCl (stereo not given)
inactive: [1] | [2] | [3] | [4] | [15] | [5] | [6] | [7] | [9] | [10] | [11] | [12] | [13] | [14] | [16] | [17] | [18] | [19] | [20]

CCC(C(N)=O)N1CCCC1=O (stereo not given)
inactive: [1] | [2] | [3] | [4] | [5] | [6] | [7] | [8] | [9] | [10] | [11] | [12] | [13] | [14]

CCN(CC)CCN1C(=O)CN=C(c2ccccc2F)c2cc(Cl)ccc21
inactive: [1] | [2] | [3] | [4] | [15] | [5] | [6] | [7] | [8] | [10] | [11] | [12] | [13] | [14]

CC1NCCOC1c1ccccc1 (stereo not given)
inactive: [1] | [2] | [3] | [4] | [15] | [5] | [6] | [7] | [8] | [9] | [10] | [11] | [12] | [13] | [14]
